Source: PubChem (National Center for Advancing Translational Sciences (NCATS))
IL1B secr inh = qHTS for Inhibitors of Inflammasome Signaling: IL-1-beta AlphaLISA Primary Screen; THP-1 LPS/ATP IL-1B secretion, AlphaLISA, 16 h; stronger effect = lower value; AID 743279, 2014; 4.7% of 360,000 active; activity change, % at 57.5 µM; in the data active means activity change below about -50%; inconclusive means mostly about -30% to -49%
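Secreted IL-1B measured by AlphaLISA bead assay after 16 h compound exposure of THP-1 cells; compounds (final up to 57.5 uM) added 1 h before LPS (250 ng/mL) and ATP (1.25 mM) stimulation; lower signal means less secretion.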
DT40 TDP1 CPT = qHTS for Inhibitors of human tyrosyl-DNA phosphodiesterase 1 (TDP1): qHTS in cells in presence of CPT | chicken DT40 Tdp1-/-;hTDP1 cells + 20 nM CPT, ATP luminescence, 48 h | Potency, µM (top dose mostly 46.2 µM), usual class: inhibitors | 12% of 420,000 active; further: nearly all actives have a fitted effect of over 55% in size
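Chicken DT40 Tdp1-/- cells stably complemented with human TDP1 were seeded at 400 cells/well in medium containing 20 nM camptothecin, exposed to pin-transferred compounds, and grown at 37 °C for at least 48 hr. Viability was read as ATP luminescence.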
HT1080 IDH1KD tx = qHTS for induction of synthetic lethality in tumor cells producing 2HG: qHTS for the HT-1080-IDH1KD cell line | HT-1080 IDH1 knockdown viability, ATP luminescence, 48 h | 2% of 360,000 active | Potency, µM (doses to about 46.1 µM), most hits filed as cytotoxic
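Using the IDH1-knockdown HT-1080 line run in the same batch and compound series as the NT line, viability after 48 h at 37 °C was determined by CellTiter-Glo luminescence and expressed as % activity.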
TDP1 cell noCPT = qHTS for Inhibitors of human tyrosyl-DNA phosphodiesterase 1 (TDP1): qHTS in cells in absence of CPT; DT40 Tdp1-/- hTDP1 cells, no CPT, ATP luminescence, 48 h; Potency, µM (highest dose often 46.2 µM), most hits filed as inhibitors; 15% of 420,000 active; AID 686978, 2013; further: nearly all actives have a fitted effect of over 55% in size
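DT40 Tdp1-/-;hTDP1 cells, no CPT (DMSO vehicle only), 400 cells/well; compounds pin-transferred; ≥48 hr, 37 °C; CellTiter-Glo 30 min RT dark, luminescence read.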
HT1080NT lethal = qHTS for induction of synthetic lethality in tumor cells producing 2HG: qHTS for the HT-1080-NT fibrosarcoma cell line; HT-1080-NT fibrosarcoma viability, CellTiter-Glo ATP luminescence, 48 h; Potency, µM (top dose mostly 46.1 µM), actives largely listed as cytotoxic; 1.6% of 360,000 active; AID 686970, 2013;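 further: NT is the 2HG producing partner of a matched IDH1 knockdown line; nearly all actives have a fitted effect of over 55% in size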
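Luminescent CellTiter-Glo readout after 48 hours of compound exposure at 37 degrees C defined viability of HT-1080-NT cells. Activity was normalized to DMSO wells and cell-free media wells; concentration-response curves were fitted and assigned curve classes.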
Each line names hits and unclear results; the compound was inactive in the other large screens. A selection: hits, their analogues and other compounds. The true share with any hit is near 19%. Unless noted, the call rests on the fitted dose curve; in most records, active means well fitted curve in the direction sought with a large enough effect; inconclusive means small, poorly fitted or top-dose-only effect, or another doubt; inactive means no such curve, though single readings can be large; an effect the other way counts as inactive or inconclusive.

CN1CCN(c2ccccc2NC(=O)c2cccc([N+](=O)[O-])c2)CC1	none
COc1cc(OC)cc(C(=O)c2c(C)c(C#N)c3ccccn23)c1	DT40 TDP1 CPT 2.31µM, TDP1 cell noCPT 2.31µM, HT1080NT lethal inconclusive
Cc1ccc(NC(=S)c2ccncc2)c(C)c1	none
O=C(N/N=C/c1cccc2ccccc12)c1ccccc1Cl	IL1B secr inh -51.4
Cc1cccc(C)c1NC(=O)Cn1nnnc1N	none
CCOc1ccccc1OCCOCCN1CCN(Cc2ccccc2)CC1	DT40 TDP1 CPT inconclusive, TDP1 cell noCPT inconclusive
CC(C)(C)OC(=O)N1CCC(c2c(C(=O)N3CCN(c4ccccc4F)CC3)cnn2C(C)(C)C)CC1	DT40 TDP1 CPT 23µM, TDP1 cell noCPT inconclusive (no result: IL1B secr inh, HT1080 IDH1KD tx, HT1080NT lethal)
Cc1ccn2cc(-c3ccc(O)c(O)c3)nc2c1	DT40 TDP1 CPT 16.4µM, TDP1 cell noCPT 9.2µM
CCCCCn1c(Sc2nc3ccccc3s2)nc2c1c(=O)[nH]c(=O)n2C	DT40 TDP1 CPT 16.4µM, TDP1 cell noCPT inconclusive
CCC(=O)Nc1sc2c(c1C(=O)Nc1ccc(Br)cc1)CCCCC2	DT40 TDP1 CPT inconclusive, TDP1 cell noCPT 21µM (no result: IL1B secr inh, HT1080 IDH1KD tx, HT1080NT lethal)
O=C(Nc1ccccc1Cl)c1cc(C2CCCN(C(=O)CCCc3ccccc3)C2)on1 (stereo unspecified)	TDP1 cell noCPT inconclusive
Cc1cc(N2CCN(C)CC2)nc2ccc(NC(=O)Nc3cccc(Cl)c3)cc12	DT40 TDP1 CPT 8.2µM, TDP1 cell noCPT 4.6µM (no result: IL1B secr inh, HT1080 IDH1KD tx, HT1080NT lethal)
COc1ccc(C(=O)Nc2ccc3nc4c(c(Nc5ccccc5OC)c3c2)CCCC4)c(OC)c1	DT40 TDP1 CPT 3.7µM, TDP1 cell noCPT 3.3µM (no result: IL1B secr inh, HT1080 IDH1KD tx, HT1080NT lethal)
Cc1cccc(N2C(=O)CSC23C(=O)N(CC(=O)NCc2ccccc2Cl)c2ccccc23)c1 (stereo unspecified)	DT40 TDP1 CPT inconclusive, TDP1 cell noCPT 21µM (no result: IL1B secr inh, HT1080 IDH1KD tx, HT1080NT lethal)
Cc1cc(N/N=C/c2ccc(F)cc2)nc(NCc2ccccc2)n1	IL1B secr inh -96, DT40 TDP1 CPT 8.2µM, HT1080 IDH1KD tx 16µM, TDP1 cell noCPT 12µM, HT1080NT lethal 18µM
O=C(O)C1C2C=CC(C2)C1C(=O)Nc1ccc(Cl)c(Cl)c1 (stereo unspecified)	DT40 TDP1 CPT inconclusive, TDP1 cell noCPT inconclusive
COc1ccc(C(c2nnnn2C2CCCCC2)N2CCN(C/C=C/c3ccccc3)CC2)cc1 (stereo unspecified)	DT40 TDP1 CPT 16µM, HT1080 IDH1KD tx inconclusive, TDP1 cell noCPT inconclusive, HT1080NT lethal inconclusive
CCCOc1ccc(CNC(=O)c2ccc3c(c2)N(CC)CCS3)cc1	TDP1 cell noCPT inconclusive
O=C(CSc1ccc(Cl)cc1)Nc1ccc(N2CCN(C(=O)c3ccco3)CC2)cc1	IL1B secr inh -68, DT40 TDP1 CPT inconclusive, HT1080 IDH1KD tx inconclusive, TDP1 cell noCPT 23µM, HT1080NT lethal inconclusive
CCOCc1nnc(NC(=O)C2CCN(C(=O)C3CC(=O)N(c4ccc(C)cc4)C3)CC2)s1 (stereo unspecified)	none
CN(CCc1ccccc1)C(=O)c1ccc(NC(=O)Cc2cccc(NC(=O)C3CCN(C(=O)C4CC4)CC3)c2)cc1	none
CN(Cc1ccccc1)C(=O)c1ccc2c(c1)N(Cc1ccc(Cl)cc1)C(=O)c1ccccc1S2=O (stereo unspecified)	DT40 TDP1 CPT 16µM, TDP1 cell noCPT 16µM (no result: IL1B secr inh, HT1080 IDH1KD tx, HT1080NT lethal)
Cn1c(=O)n(C)c2cc([N+](=O)[O-])c(N3CCN(S(=O)(=O)c4ccc5ccccc5c4)CC3)cc21	IL1B secr inh inconclusive, DT40 TDP1 CPT 16µM, TDP1 cell noCPT inconclusive
